Targets with a hit are over-represented here; the source holds about 8,800 in all. About 0.5% of all pairs of compound and target were hits.

Consider 23 targets from the supplement of paper PMC10849652.

Sequence of UniProt Q9GZR2 (Q9GZR2 whole entry, looked up): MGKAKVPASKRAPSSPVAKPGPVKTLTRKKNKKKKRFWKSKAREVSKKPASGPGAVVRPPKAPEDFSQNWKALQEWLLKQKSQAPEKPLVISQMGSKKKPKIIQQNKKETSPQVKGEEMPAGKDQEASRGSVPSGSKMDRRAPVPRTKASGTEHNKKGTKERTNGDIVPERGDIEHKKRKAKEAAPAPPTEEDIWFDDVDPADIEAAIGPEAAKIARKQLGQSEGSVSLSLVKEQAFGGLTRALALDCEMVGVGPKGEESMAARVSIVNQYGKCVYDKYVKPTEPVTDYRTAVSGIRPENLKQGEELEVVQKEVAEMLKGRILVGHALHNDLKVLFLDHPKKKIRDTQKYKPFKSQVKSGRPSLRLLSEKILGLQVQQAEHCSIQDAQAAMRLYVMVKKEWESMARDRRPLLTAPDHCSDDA
Sequence of UniProt Q7L523 (Q7L523 whole entry, looked up): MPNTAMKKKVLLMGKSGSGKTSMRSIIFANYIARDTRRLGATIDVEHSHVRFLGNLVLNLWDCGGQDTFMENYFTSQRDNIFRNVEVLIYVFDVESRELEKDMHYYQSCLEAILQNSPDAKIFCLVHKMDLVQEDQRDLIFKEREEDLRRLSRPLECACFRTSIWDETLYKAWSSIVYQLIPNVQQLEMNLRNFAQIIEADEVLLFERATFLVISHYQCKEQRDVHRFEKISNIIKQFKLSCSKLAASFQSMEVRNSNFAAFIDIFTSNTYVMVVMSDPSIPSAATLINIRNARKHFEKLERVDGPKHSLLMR
Sequence of UniProt P58004 (P58004 whole entry, looked up): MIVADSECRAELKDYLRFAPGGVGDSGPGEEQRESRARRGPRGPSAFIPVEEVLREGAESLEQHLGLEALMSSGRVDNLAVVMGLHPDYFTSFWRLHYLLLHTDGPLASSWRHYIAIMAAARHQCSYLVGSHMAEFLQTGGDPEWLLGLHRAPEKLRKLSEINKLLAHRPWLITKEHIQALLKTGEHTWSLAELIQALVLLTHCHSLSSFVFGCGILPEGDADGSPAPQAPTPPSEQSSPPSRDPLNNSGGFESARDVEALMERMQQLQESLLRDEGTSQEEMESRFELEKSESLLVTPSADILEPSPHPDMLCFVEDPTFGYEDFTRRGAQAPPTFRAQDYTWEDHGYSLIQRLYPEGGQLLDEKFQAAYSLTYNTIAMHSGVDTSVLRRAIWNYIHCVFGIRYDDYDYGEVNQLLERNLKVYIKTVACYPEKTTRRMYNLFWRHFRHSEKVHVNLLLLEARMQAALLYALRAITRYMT
Sequence of UniProt Q9UQR0 (Q9UQR0 whole entry, looked up): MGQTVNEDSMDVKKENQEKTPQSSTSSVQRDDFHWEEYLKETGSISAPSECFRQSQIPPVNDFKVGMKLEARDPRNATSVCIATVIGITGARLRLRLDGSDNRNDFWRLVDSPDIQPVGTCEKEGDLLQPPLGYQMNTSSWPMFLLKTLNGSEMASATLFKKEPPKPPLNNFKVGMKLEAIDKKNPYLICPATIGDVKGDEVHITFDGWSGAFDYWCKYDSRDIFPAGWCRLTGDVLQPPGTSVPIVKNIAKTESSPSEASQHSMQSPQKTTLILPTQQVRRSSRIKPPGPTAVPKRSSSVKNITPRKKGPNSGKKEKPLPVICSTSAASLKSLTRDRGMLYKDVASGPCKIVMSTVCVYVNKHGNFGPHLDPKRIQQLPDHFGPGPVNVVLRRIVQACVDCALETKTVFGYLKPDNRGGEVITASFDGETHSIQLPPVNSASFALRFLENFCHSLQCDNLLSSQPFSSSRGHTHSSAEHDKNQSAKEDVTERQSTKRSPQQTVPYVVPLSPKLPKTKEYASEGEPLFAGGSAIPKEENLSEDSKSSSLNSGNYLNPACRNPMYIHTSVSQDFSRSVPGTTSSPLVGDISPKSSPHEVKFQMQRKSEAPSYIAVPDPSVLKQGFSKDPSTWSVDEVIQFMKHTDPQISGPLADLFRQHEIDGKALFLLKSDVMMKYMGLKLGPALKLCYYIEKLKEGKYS
Sequence of UniProt Q9P0P0 (Q9P0P0 whole entry, looked up): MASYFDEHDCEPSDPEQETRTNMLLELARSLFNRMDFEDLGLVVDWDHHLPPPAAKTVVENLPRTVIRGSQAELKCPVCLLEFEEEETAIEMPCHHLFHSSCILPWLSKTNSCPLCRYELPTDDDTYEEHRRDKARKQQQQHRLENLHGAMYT
Sequence of UniProt P40938 (P40938 whole entry, looked up): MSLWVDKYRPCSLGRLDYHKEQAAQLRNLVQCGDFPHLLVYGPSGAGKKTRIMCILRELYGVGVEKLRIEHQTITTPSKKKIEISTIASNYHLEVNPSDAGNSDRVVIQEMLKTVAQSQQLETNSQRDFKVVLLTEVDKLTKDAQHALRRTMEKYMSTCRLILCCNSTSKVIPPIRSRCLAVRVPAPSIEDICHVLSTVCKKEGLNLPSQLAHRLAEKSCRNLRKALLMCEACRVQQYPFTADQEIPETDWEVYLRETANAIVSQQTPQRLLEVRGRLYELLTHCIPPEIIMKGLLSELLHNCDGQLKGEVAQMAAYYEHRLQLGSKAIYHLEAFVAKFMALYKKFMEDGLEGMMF
Sequence of UniProt Q8WWV3 (Q8WWV3 whole entry, looked up): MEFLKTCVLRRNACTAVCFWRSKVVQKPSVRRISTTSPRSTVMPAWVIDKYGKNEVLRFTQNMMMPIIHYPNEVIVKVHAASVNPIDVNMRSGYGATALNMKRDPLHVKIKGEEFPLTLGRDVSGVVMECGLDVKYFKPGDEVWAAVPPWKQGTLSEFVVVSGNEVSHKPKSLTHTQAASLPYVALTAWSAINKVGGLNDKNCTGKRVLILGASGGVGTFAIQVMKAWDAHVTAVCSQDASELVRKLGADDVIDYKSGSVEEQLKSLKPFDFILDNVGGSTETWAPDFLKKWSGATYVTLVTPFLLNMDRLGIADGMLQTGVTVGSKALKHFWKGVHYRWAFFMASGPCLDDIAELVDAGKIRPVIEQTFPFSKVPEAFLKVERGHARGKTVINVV
Sequence of UniProt Q8NBX0 (Q8NBX0 whole entry, looked up): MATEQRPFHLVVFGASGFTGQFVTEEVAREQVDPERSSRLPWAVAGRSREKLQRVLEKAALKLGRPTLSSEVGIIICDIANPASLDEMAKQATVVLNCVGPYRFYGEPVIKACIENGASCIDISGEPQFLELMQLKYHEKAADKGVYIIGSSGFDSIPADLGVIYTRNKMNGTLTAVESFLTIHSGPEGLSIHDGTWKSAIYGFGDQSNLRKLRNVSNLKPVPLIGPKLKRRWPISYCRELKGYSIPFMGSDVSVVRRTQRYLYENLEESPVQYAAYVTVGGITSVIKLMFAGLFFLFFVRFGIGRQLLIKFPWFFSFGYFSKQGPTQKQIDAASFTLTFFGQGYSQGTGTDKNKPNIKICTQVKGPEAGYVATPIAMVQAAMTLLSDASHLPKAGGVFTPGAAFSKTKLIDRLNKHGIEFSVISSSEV
Sequence of UniProt O94855 (O94855 whole entry, looked up): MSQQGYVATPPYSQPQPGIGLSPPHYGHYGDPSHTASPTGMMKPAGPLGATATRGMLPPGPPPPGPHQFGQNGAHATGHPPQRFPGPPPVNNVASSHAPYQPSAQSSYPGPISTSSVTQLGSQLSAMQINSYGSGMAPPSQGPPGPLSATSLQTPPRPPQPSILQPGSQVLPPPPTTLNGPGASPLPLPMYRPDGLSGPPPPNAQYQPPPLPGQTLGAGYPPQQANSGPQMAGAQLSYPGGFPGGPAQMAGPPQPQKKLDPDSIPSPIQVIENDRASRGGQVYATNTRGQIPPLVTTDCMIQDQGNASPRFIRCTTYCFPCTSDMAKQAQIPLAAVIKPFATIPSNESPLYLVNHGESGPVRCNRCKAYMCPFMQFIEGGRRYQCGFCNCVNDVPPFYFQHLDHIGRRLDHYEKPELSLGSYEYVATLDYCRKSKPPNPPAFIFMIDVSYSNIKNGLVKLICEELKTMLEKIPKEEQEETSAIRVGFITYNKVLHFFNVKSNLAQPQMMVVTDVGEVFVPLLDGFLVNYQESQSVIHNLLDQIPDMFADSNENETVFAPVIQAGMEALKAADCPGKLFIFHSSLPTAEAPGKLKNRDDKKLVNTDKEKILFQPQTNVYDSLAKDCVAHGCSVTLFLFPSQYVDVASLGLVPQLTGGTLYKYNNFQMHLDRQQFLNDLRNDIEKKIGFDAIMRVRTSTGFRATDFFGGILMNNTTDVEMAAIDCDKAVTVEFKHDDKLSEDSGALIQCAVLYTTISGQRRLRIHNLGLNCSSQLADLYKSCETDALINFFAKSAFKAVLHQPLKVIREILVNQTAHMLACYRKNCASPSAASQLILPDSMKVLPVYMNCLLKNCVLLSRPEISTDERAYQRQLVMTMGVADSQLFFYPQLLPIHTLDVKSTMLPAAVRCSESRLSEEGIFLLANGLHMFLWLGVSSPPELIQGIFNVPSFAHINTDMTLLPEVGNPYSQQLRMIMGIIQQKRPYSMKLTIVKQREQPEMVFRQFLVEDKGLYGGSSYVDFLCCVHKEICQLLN
Sequence of UniProt P04844 (P04844 whole entry, looked up): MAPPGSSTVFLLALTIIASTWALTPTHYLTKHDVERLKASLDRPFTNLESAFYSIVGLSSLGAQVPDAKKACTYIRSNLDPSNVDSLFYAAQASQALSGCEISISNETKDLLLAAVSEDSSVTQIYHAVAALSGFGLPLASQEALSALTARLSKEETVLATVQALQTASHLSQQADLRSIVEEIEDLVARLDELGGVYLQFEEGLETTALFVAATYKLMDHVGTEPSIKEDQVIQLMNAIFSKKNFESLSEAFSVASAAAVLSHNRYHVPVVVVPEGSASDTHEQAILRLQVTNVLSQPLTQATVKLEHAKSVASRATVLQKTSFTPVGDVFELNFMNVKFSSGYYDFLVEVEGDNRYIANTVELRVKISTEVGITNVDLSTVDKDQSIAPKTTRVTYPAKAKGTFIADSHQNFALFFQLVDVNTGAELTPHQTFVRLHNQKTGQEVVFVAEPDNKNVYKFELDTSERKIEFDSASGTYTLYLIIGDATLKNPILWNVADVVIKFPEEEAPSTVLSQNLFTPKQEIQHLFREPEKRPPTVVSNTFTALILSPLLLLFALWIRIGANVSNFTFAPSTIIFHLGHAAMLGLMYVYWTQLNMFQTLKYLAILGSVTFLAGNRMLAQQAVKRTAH

Compound in this test: CC1=C(C2=C(C=C1)C(=O)C3=CC=CC=C3N2CCCN)C
Kind of test: log2 fold change, soluble protein after heating vs DMSO (PISA); higher = thermal stabilisation; K562 lysate, 10 uM; active = over 0.2 and 3.5 SD of the protein, either way, in both replicates (recomputed). The procedure, abridged:
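Following dounce homogenisation of K562 pellets in PBS pH 7.4 with 1 mM MgCl2, crude extract at 1 mg/mL protein was incubated for 30 min with 10 μM compound. Aliquots were then heated for 3 min over 48°C-58°C and pooled, NP-40 was added to 0.5% at 4°C, and soluble protein was recovered as the supernatant at 21,000xg for 90 min. Channel-sum-equalised TMTpro 16plex LC-MS/MS quantified this protein. Each value, from duplicates, is a log-two fold change in thermal stability relative to solvent controls.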
On to SCML2 (UniProt Q9UQR0), for which the log2 fold change is -0.012 (inactive). The figure for SESN2 (UniProt P58004) is -0.064 (inactive); for RAF1 isoform 2 (UniProt P04049) it is -0.055 (inactive); for RFC3 (UniProt P40938) it is -0.034 (inactive). Under RPS4X (UniProt P62701) stands -0.116 (inactive); under SEC24D isoform 2 (UniProt O94855), -0.011 (inactive). With SCCPDH (UniProt Q8NBX0), the log2 fold change was -0.068 (inactive). In the case of SEH1L isoform 1 (UniProt Q96EE3), the log2 fold change is -0.014 (inactive). For the target RTN4IP1 (UniProt Q8WWV3), the log2 fold change is -0.011 (inactive).

As for RPAP1 (UniProt Q9BWH6), the log2 fold change is -0.002 (inactive). Under RIOK1 (UniProt Q9BRS2) stands -0.009 (inactive).

In the case of REXO4 (UniProt Q9GZR2), the log2 fold change was -0.053 (inactive).

Turning to RNF181 (UniProt Q9P0P0), the log2 fold change is 0.008 (inactive). As to RBMX (UniProt P38159), the log2 fold change is 0.035 (inactive).

Turning to RIOK3 (UniProt O14730), the log2 fold change was -0.023 (inactive). For RNASEH2B (UniProt Q5TBB1), the log2 fold change is 0.024 (inactive).

Consider SCD (UniProt O00767), for which the log2 fold change is 0.047 (inactive). RBM42 (UniProt Q9BTD8): the log2 fold change is 0.04 (inactive). Consider RPL37A (UniProt P61513), for which the log2 fold change is -0.032 (inactive). For RPN2 (UniProt P04844), the log2 fold change is 0.021 (inactive). The figure for RRAGA (UniProt Q7L523) is -0.089 (inactive); for RIC1 (UniProt Q4ADV7) it is -0.065 (inactive). Consider RNASEL (UniProt Q05823), for which the log2 fold change is 0.001 (inactive).
